# According to the OligoGym collection:
# Molecular target: METRNL
# Assay: pooled miR-30 sensor sort-seq; sequence = guide strand
# Details: shRNA
# Note: reference of the scale not given here.
row,Sequence,sensor-assay potency score (higher = more potent)
1,TACATCCTCTGGAAGTCCTTGA,0.329
2,TTAACGATGAGAGCACCTGTTG,-1.05
3,TCGAACGGCGAAGTCGCTGGTG,-0.372
4,TTAGTTTGCATTTTACAGCATT,-0.859
5,TAGAGTCTGCTCACGCGCAGGT,0.197
6,TGGAAGTCCTTGAAGCGTGGGG,-0.538
7,TACTGGAAGCCTGTGGTCCTCC,-0.709
8,TGAAGGACCTGATGCACACGGT,-0.842
9,TGAAGCGTGGGGCACAGCCGAG,-1.51
10,TTTTACAGCATTTCCAATCGGC,0.396
11,ATAGAGTCTGCTCACGCGCAGG,-1.52
12,TAACGATGAGAGCACCTGTTGG,-0.773

# Molecular target: METTL16
# Assay: as above
# Details: shRNA
row,Sequence,sensor-assay potency score (higher = more potent)
1,TTATCAAACACTTAAACAGGTA,-0.44
2,TTGTCCTTGTATCTATTTCTTG,-1.01
3,TTCTTCGCTTACTTGGTGGTGA,0.819
4,TTTAAGAGCATCCATCAGGAGT,-1.04
5,TTCTTTAAGAGCATCCATCAGG,-0.744
6,TTTCTCTAATTTTCTTCGCTTA,-0.889
7,TAACAAACTCTAATTCACCTCC,0.296
8,TAAGGCATCGTCCACCTCCTTC,-0.93
9,TTCTTCTTTAAGAGCATCCATC,-1.07
10,TTTGCTTACCTAATTCTGCTTC,0.554
11,TGTATTAACAGAACTAGGCGGA,0.503
12,TTAACGTTTATCAAACACTTAA,-1.21
